Calls of active or inactive are those of the source.
How the values were obtained:
[1] = binders of probe aFSTL3 on microarray, primary screen, stem cell growth factor project, biochemical, small-molecule microarray, fluorescence 635/667 (AID 1064); settings: higher = more signal;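 also: measures binding of the biotinylated anti-FSTL3 antibody to printed compounds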
[2] = binders from COS7 lysate, DM2A8 probe, primary screen, torsin A project, cell lysate, small-molecule microarray, fluorescence 635/667 (AID 1065); settings: higher = more signal, COS7 lysate expressing mutant human TOR1A
[3] = binders of probe aFGF2 on microarray, primary screen, stem cell growth factor project, biochemical, small-molecule microarray, fluorescence 635/667 (AID 1067); settings: higher = more signal;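 also: measures binding of biotinylated aFGF2 protein to printed compounds on slides; z-score merges feature fluorescence and signal-to-noise across triplicate slides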
[4] = binders of probe aFGF10 on microarray, primary screen, stem cell growth factor project, biochemical, small-molecule microarray, fluorescence 635/667 (AID 1071); settings: higher = more signal;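 also: score merges 667 nm spot intensity and signal to noise from triplicate slides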
[5] = target: Neurogenic locus notch homolog protein 2 (Homo sapiens) (UniProt Q04721); assay: Notch2 binders on small-molecule microarrays, primary screen, biochemical, small-molecule microarray, 635 nm fluorescence, stem cell growth factors (AID 1073); settings: Notch2 binding, higher = more signal
[6] = target: Pro-neuregulin-1, membrane-bound isoform (Homo sapiens) (UniProt Q02297); assay: NRG1 binders on small-molecule microarrays, primary screen, psychiatric disease protein project, biochemical, small-molecule microarray, fluorescence 635/667 (AID 1075); settings: NRG1 binding, 635 nm fluorescence, higher = more signal;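 also: score combines 667 nm spot fluorescence with signal to noise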
Pro-neuregulin-1, membrane-bound isoform (Homo sapiens), sequence (Q02297 whole entry, looked up, the tested form may be a part, canonical isoform): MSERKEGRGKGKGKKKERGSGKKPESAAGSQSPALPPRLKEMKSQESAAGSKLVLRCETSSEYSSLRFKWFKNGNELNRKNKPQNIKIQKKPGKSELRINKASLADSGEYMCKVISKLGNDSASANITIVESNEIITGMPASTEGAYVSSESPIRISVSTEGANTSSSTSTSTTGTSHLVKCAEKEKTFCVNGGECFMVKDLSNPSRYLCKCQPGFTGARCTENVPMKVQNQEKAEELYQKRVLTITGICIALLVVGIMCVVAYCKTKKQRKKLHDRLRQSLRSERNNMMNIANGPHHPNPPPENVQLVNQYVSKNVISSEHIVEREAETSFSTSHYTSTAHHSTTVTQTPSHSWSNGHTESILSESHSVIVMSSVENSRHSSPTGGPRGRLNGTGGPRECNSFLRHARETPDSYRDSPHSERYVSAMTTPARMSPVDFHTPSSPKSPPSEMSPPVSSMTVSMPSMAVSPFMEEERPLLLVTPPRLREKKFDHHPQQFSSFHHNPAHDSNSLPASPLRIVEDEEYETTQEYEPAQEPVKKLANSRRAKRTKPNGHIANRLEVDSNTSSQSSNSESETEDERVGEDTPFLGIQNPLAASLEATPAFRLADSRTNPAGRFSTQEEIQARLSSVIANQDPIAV

[7] = test system: Neuregulin-1 EGF-like domain; assay: binders of neuregulin-1 EGF-like domain, primary screen, biochemical, small-molecule microarray, 635 nm fluorescence (AID 1081); settings: small-molecule microarray binding, higher = more signal;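 also: binding of the protein to compounds printed on small-molecule microarray slides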
[8] = FRG1 promoter luciferase signal modulators, primary screen, FRG1 inhibition for FSHD, cell-based, C2C12 myotubes, firefly/Renilla luciferase, luminescence (AID 1084); settings: higher = more signal, called active from +8 up or from −8 down
[9] = binders of probe aFST on microarray, primary screen, stem cell growth factor project, biochemical, small-molecule microarray, fluorescence 635/667 (AID 1086); settings: higher = more signal;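 also: score merges 667 nm fluorescence with signal-to-noise of each printed compound spot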
[10] = binders of probe aHhip on microarray, primary screen, stem cell growth factor project, biochemical, small-molecule microarray, fluorescence 635/667 (AID 1087); settings: higher = more signal;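 also: score merges spot fluorescence at 667nm with spot signal to noise ratio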
[11] = test system: PRMT1 (protein arginine N-methyltransferase 1); assay: PRMT1 binders on small-molecule microarrays, primary screen, biochemical, small-molecule microarray, 635 nm fluorescence (AID 1088); settings: small-molecule microarray binding, higher = more signal;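 also: binding of Prmt1 protein to compounds spotted on small-molecule microarray slides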
[12] = yeast growth modulation, basal conditions, primary screen, YJM789 clinical isolate, OD600, 24 h (AID 1089);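 also: growth of clinical yeast isolate S. cerevisiae YJM 789 seeded 1000 cells per well; test concentration not given here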; settings: S. cerevisiae YJM789 growth, higher = more signal, called active from +8 up or from −8 down
[13] = fission yeast growth modulation, primary screen, strain 972, OD600, 24 h, no modulator (AID 1090);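 also: basal condition with compound alone and no growth modifier present; test concentration not given here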; settings: S. pombe 972 growth, higher = more signal, called active from +8 up or from −8 down
[14] = S. cerevisiae growth modulation with rapamycin, primary screen, strain BY4716, OD600, 96 h (AID 1091); settings: higher = more signal, called active from +8 up or from −8 down; also: test concentration not given here
[15] = target: Torsin-1A-interacting protein 2 (Homo sapiens) (UniProt Q8NFQ8); assay: LULL1 binders on small-molecule microarray, primary screen, cell lysate, human LULL1 lysate, 635/667 nm fluorescence (AID 1092); settings: hLULL1 lysate binding, 635 nm fluorescence, higher = more signal;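 also: probe is lysate of COS7 cells overexpressing human LULL1; score merges per-feature 667 nm fluorescence with signal-to-noise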
Torsin-1A-interacting protein 2 (Homo sapiens), sequence (Q8NFQ8 whole entry, looked up): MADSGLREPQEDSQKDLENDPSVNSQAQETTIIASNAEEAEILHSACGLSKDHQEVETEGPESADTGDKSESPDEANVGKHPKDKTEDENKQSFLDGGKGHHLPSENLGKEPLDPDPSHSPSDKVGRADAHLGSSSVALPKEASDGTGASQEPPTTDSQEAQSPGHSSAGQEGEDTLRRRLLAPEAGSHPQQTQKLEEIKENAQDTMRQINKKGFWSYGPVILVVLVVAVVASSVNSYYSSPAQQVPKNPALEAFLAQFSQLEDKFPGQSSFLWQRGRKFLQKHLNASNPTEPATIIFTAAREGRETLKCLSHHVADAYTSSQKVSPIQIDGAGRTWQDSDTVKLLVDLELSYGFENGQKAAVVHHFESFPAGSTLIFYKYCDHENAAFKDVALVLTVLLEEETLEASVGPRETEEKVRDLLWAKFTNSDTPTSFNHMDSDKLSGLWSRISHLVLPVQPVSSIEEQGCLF

[16] = E. coli growth modulation, two-sided OD650, primary screen, E. coli filamentation project, strain DRC41, 24 h (AID 1093); settings: OD650, 24 h, higher = more signal, called active from +8 up or from −8 down;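 also: MC1000 strain lacking acrAB efflux and sulA so SOS filamentation is blocked; test concentration not given here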
[17] = small-molecule microarray binders of probe aLefty2, primary screen, biochemical, biotinylated probe, 635/667 nm fluorescence (AID 1094); settings: higher = more signal;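 also: score merges spot fluorescence near 667 nm with spot signal-to-noise ratio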
[18] = test system: Noggin (protein binding on small-molecule microarray); assay: Noggin binders on small-molecule microarray, primary screen, biochemical, 635/667 nm fluorescence (AID 1095); settings: 635 nm fluorescence, higher = more signal;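 also: score merges 667 nm feature fluorescence with signal to noise over triplicate slides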
[19] = target: Neurogenic locus notch homolog protein 3 (Homo sapiens) (UniProt Q9UM47); assay: NOTCH3 binders on small-molecule microarray, primary screen, biochemical, 635/667 nm fluorescence (AID 1096); settings: NOTCH3 binding, 635 nm fluorescence, higher = more signal
Neurogenic locus notch homolog protein 3 (Homo sapiens), sequence (Q9UM47 whole entry, looked up): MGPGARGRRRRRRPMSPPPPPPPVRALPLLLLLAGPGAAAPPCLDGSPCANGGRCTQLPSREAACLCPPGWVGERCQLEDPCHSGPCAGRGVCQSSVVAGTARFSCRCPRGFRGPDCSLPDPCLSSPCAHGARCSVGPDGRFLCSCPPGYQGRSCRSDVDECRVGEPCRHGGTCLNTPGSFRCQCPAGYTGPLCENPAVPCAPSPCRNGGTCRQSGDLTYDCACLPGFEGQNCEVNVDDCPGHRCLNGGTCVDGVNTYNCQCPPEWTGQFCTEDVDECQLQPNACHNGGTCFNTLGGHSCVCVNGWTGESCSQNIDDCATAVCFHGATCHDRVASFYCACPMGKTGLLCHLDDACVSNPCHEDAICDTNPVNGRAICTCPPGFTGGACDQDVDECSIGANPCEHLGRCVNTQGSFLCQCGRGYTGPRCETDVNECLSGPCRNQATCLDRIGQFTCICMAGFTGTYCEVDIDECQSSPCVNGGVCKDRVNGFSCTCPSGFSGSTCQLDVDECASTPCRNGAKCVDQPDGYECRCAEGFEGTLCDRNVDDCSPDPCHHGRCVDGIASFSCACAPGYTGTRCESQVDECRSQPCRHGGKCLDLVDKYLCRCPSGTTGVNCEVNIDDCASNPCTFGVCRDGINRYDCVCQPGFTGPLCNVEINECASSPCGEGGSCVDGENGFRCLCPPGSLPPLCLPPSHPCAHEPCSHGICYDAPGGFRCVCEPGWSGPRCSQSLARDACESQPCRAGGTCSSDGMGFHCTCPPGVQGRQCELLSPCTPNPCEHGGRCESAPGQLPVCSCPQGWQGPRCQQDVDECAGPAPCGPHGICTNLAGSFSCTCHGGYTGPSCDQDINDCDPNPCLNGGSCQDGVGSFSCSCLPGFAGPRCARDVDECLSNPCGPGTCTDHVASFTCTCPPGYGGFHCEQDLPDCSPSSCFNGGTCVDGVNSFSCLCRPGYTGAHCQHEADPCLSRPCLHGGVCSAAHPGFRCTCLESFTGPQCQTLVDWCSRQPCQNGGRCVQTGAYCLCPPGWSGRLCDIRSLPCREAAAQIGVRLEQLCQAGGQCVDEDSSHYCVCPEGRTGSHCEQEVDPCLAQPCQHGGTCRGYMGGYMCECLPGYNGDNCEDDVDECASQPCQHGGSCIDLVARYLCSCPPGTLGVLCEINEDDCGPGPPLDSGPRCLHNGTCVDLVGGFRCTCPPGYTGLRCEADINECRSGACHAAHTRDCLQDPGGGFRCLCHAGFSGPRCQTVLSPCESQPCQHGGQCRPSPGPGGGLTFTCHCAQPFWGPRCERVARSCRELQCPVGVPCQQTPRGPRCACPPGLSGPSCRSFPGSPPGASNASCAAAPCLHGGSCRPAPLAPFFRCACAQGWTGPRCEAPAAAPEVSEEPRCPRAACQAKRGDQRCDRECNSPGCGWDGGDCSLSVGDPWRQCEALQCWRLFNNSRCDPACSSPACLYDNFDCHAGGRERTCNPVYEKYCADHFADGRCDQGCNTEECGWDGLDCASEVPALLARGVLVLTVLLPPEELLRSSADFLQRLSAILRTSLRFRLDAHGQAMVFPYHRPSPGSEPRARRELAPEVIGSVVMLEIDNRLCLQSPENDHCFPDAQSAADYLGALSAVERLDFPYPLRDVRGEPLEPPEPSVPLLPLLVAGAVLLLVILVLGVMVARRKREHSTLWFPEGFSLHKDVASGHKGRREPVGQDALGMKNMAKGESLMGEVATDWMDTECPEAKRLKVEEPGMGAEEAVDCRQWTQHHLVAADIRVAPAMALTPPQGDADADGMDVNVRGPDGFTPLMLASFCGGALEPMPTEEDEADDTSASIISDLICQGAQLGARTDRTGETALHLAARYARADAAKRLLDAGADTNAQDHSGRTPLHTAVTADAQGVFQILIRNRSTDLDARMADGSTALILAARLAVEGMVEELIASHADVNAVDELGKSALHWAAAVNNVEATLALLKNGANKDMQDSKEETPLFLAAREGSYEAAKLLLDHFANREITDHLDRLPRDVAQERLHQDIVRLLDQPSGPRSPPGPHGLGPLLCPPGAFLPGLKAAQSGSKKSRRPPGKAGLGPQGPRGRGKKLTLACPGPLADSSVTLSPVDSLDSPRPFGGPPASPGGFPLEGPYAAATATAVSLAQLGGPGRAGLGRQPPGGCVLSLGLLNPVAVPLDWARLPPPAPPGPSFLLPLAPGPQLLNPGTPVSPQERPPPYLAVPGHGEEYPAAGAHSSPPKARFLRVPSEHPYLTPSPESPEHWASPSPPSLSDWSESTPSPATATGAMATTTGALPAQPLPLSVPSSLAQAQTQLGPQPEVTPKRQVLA

[20] = small-molecule microarray binders of probe aEGFR, primary screen, biochemical, biotinylated probe, 635/667 nm fluorescence (AID 1097); settings: higher = more signal;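 also: probe is a biotinylated anti-EGFR antibody binding compounds printed on slides; score combines fluorescence near 667 nm and signal to noise of each spot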

Compound | composite z-score [1] | composite z-score [2] | composite z-score [3] | composite z-score [4] | composite z-score [5] | composite z-score [6] | composite z-score [7] | z-score [8] | composite z-score [9] | composite z-score [10] | composite z-score [11] | z-score [12] | z-score [13] | z-score [14] | composite z-score [15] | z-score [16] | composite z-score [17] | composite z-score [18] | composite z-score [19] | composite z-score [20]
COc1ccc([Si](C)(C)[C@H]2[C@H](CCO)O[C@@]3(C(=O)N(Cc4cccc(N5C(=O)c6cccc7cccc5c67)c4)c4ccccc43)[C@@H]2C)cc1 | 0.0761 | -0.364 | 0.0253 | 0.404 | -0.136 | 0.795 | 1 | -1.43 (inactive) | -0.26 | -0.212 | 1.16 | 2.05 (inactive) | 1.23 (inactive) | 36.9 (active) | 2.1 | 0.879 (inactive) | -0.205 | 0.492 | 0.344 | -0.225
COC(=O)[C@@]1(Cc2ccc(OC)cc2)[C@H]2c3cc(C(=O)N(C)C)n(Cc4ccc(OC)c(OC)c4)c3C[C@H]2CN1C(=O)c1ccccc1 | 0.42 | 0.796 | -0.0824 | 0.336 | 1.73 | 1.86 | 1.28 | 0.889 (inactive) | 1.39 | 0.525 | 1.58 | 1.04 (inactive) | 2.35 (inactive) | 4.24 (inactive) | 3.65 | -0.841 (inactive) | 0.401 | -0.356 | 1.03 | 0.288
CCCC[C@@H]1C[C@H]1[C@@H](NC(=O)c1ccco1)c1ccccc1 | 1.29 | -0.52 | -0.171 | -0.511 | -2.22 | -0.44 | -0.454 | -0.192 (inactive) | -0.945 | -0.0275 | -0.206 | -0.867 (inactive) | -15.3 (active) | -0.0654 (inactive) | -0.832 | -1.61 (inactive) | -0.121 | -1.77 | -0.716 | -0.25
O=C1O[C@H](c2ccccc2)[C@H](c2ccccc2)N2[C@H]1[C@@H](C(=O)NC[C@H](O)c1ccccc1)[C@]1(C(=O)Nc3ccc(C#CC4=CCCCC4)cc31)[C@H]2c1ccc(O)cc1 | 0.84 | 0.891 | 0.146 | 0.962 | 0.671 | 1.4 | 1.16 | 0.733 (inactive) | 0.826 | -0.0618 | 1.55 | 0.896 (inactive) | 0.543 (inactive) | 1.62 (inactive) | 2.59 | 2 (inactive) | -0.0766 | 1.61 | 1.08 | 0.272
CC(C)[C@H]1COC(=O)N1C(=O)[C@H]1[C@@H](c2ccccc2)N(c2ccccc2)O[C@@H]1C | -0.385 | 0.182 | -0.204 | 0.488 | 1.14 | 0.182 | 0.974 | -0.803 (inactive) | 0.301 | -0.367 | 0.842 | -0.384 (inactive) | -2.87 (inactive) | 0.0611 (inactive) | 1.29 | 0.874 (inactive) | -0.0023 | 0.403 | 0.757 | -0.12
O=C(N1CCCCC1)[C@]1(CCS(=O)(=O)c2ccccc2)N=C(c2ccc(OCCCO)cc2)O[C@@H]1c1ccccc1 | 1.04 | 0.815 | 0.215 | 0.803 | 0.773 | 1.49 | 1.11 | -1.79 (inactive) | 0.636 | 0.0623 | 1.56 | -0.503 (inactive) | -0.282 (inactive) | 5.25 (inactive) | 2.4 | -0.643 (inactive) | 0.568 | 0.115 | 1.11 | 0.244
COCCCNC(=O)[C@]1(Cc2ccccc2N=[N+]=[N-])N=C(c2ccc(OCCCO)cc2)O[C@@H]1c1ccccc1CN=[N+]=[N-] | 0.201 | 0.157 | 0.182 | 1.05 | 1.68 | 1.49 | 1.33 | -0.0402 (inactive) | 1.33 | -0.0296 | 1.51 | -1.24 (inactive) | -0.365 (inactive) | 4.94 (inactive) | 3.18 | 1.01 (inactive) | 0.465 | 0.579 | 1.09 | 0.606
C=CCOC(=O)[C@H]1[C@@H]2C(=O)O[C@@H](c3ccccc3)[C@@H](c3ccccc3)N2[C@@H](c2ccc(OCCOC(=O)[C@@H]3C[C@@H]4C(=O)NCC(=O)N4[C@@H]3c3ccc(O)cc3)cc2)[C@]12C(=O)Nc1ccc(I)cc12 | -0.321 | 0.335 | 0.0364 | 0.438 | 0.93 | 1.17 | 1.27 | -0.0667 (inactive) | 0.317 | 0.107 | 1.55 | 0.591 (inactive) | 0.0218 (inactive) | 2.48 (inactive) | 2.57 | -0.375 (inactive) | -0.205 | 1.64 | 1.11 | -0.0788
C=C(/C(=C/C[C@@H](OC(C)=O)c1ccc(CO)o1)c1cnc2ccccc2c1)C(C)C | -0.524 | 1.53 | -0.0766 | 1.13 | 1.53 | 0.766 | 1.32 | 0.439 (inactive) | 0.284 | -0.0618 | 1.55 | 1.2 (inactive) | -0.767 (inactive) | 0.375 (inactive) | 1.86 | 1.27 (inactive) | -0.11 | 1.08 | 1.07 | 0.0367
CCN(CC)c1ccc(N2CC=CC34O[C@@H]5C=CCCOC(=O)C5[C@H]3C(=O)N(CCCO)[C@@H]4C2=O)cc1 (stereo not given in full) | -0.0768 | -0.288 | -0.158 | -0.332 | -0.816 | -0.613 | -0.0612 | -0.306 (inactive) | -0.177 | -0.134 | -0.664 | -0.452 (inactive) | -0.983 (inactive) | -0.282 (inactive) | -1.02 | 1.87 (inactive) | -0.122 | 0.232 | -0.155 | -0.162
